# The panel holds about 83,000 compounds, 20% with a hit somewhere; the sample as a whole holds those more often.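 Interpretation: 100, growth as untreated; towards 0, rising growth inhibition; 0, no net growth; 0 to -100, cell death. Compounds scoring below 10 were considered active.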 Calls of active or inactive are those of the source.
# System: EKVX NSCLC
# Experiment: NCI-60 one-dose screen, 48 h (100 = growth as untreated, 0 = no growth, -100 = all killed)
# Conditions: 10 µM unless noted
# Experimental: Growth inhibition of the EKVX human Non-Small Cell Lung tumor cell line is measured as a screen for anti-cancer activity. Cells are grown in 96 well plates and exposed to the test compound for 48 hours. Compounds are tested at a single concentration, which is 10^-5 M for most compounds. The reported endpoint is percent growth (GI% or GIPRCNT), where numbers from 0 - 100% represent growth inhibition, and numbers from -100% - 0 represent cell death. For example, a value of 40 represents 60% growth inhibition. A value of 0 means no net growth occurred over the course of the experiment. A value of -40 indicates 40% of cells at the beginning of the experiment died by the end of the experiment. A value of -100 means all cells are dead at the end of the experiment.
# NCI-60 Human Tumor Cell Lines Screen was performed using the standard one-dose NCI protocol, which is described in more detail at https://dtp.cancer.gov/discovery_development/nci-60/default.htm.
# Compounds with GIPRCNT values below 10 were considered active. Activity score was based on GIPRCNT using the following formula: […]
# Score is 0 for GIPRCNT values of 100 or above, 50 for GIPRCNT values of 0, and 100 for GIPRCNT values of -100.
row,Structure (SMILES),growth
1,O=C(N/N=C/[C@H](O)[C@H](O)[C@H](O)CO)c1ccc(NC(=O)c2cccnc2)cc1,105% (inactive)
2,COc1ccc(-c2cc(-c3ccc(Cl)cc3)c(C#N)c(=O)n2CCCCCC(=O)Nc2ccccc2N)cc1,51.5% (inactive)
3,C[C@]12CC[C@@H]3c4cc(OC(F)F)c(OS(N)(=O)=O)cc4CC[C@H]3[C@@H]1CC[C@@H]2O,40.2% (inactive)
4,COc1ccc(C(=S)N2CCN(c3cccc(C)c3)CC2)cc1OC,102% (inactive)
5,Cn1cc(-c2cc3ncnc(Nc4ccc(CC(=O)Nc5cc(C(C)(C)C)on5)cc4)c3s2)cn1,60.2% (inactive)
6,CNCCCC12CCC(c3ccccc31)c1ccccc12,87.9% (inactive)
7,CC(C)(C)NC(=O)C(OC(=O)c1cccc(Cl)c1)c1ccc(Cl)cc1 (stereo not given),109% (inactive)
8,COc1ccc2c(c1OC)C(=O)O[C@H]2[C@H]1c2c(cc3c(c2OC)OCO3)CCN1C,95.4% (inactive)
9,Cc1ncc(C(=O)Nc2ccc(CN3CCN(C)CC3)c(C(F)(F)F)c2)cc1C#Cc1ccc(N)nc1,9.23% (active)
10,O=C(O)CCC/C=C\C[C@H]1C=CC(=O)/C1=C/C[C@@H](O)CCc1cccc(C(F)(F)F)c1,37.9% (inactive)
11,O=C1NC(=O)C(Cn2cnc3ccccc32)N1 (stereo not given),100% (inactive)
12,COc1cccc(-c2nc(-c3ccc(NC(=O)OC(C)C)cc3)[nH]c2-c2ccnc(Br)c2)c1,27.6% (inactive)
13,CC1=NN(c2ccc(S(=O)(=O)O)cc2)C(=O)C1N=Nc1ccc(-c2ccc(N=Nc3ccc(OS(=O)(=O)c4ccc(C)cc4)cc3)c(S(=O)(=O)O)c2)cc1 (stereo not given),107% (inactive)
14,CN1C(=C2C(=O)OC(C)(C)OC2=O)CCC1C(=O)NCc1ccc(Cl)cc1Cl (stereo not given),97.5% (inactive)
15,Cc1cc(-c2cc(C)c(N)cc2C)c(C)cc1N,115% (inactive)
16,NC1=C(c2nn[nH]n2)C(c2ccccc2Cl)c2ccc3ccccc3c2O1 (stereo not given),90.7% (inactive)
17,CCOC(=O)/C(C#N)=C\Nc1ccc2ncnc(Nc3ccc(Cl)cc3Cl)c2c1,41.7% (inactive)
18,CCc1nnc(NC(=O)c2nnn(-c3ccccc3)c2-c2ccco2)s1,84.7% (inactive)
19,CCOC(=O)c1c(C)nc2c(c1N)CC(=O)N2Cc1ccc(F)cc1,94.9% (inactive)
20,CCC(C)(c1cc(C(C)(C)C)c(O)c(C(C)(C)C)c1)c1cc(C(C)(C)C)c(O)c(C(C)(C)C)c1,107% (inactive)

row,Structure (SMILES),growth
1,CCOC(=O)C1=C(N)Oc2c(sc3c(C)cccc23)C1c1ccc(OC)cc1 (stereo not given),88.5% (inactive)
2,Cc1ccc(-c2nc(N3CCN(CC(=O)Nc4ccc(Cl)c(C(F)(F)F)c4)CC3)c3ccccc3n2)cc1,87.3% (inactive)
3,COc1nc2ccc(C)cc2cc1-c1nc2c(cnn2-c2ccccc2)c(=O)[nH]1,85.1% (inactive)
4,Cc1ccc(-c2nc(N3CCN(C(=O)c4ccc(OC(F)(F)F)cc4)CC3)c3ccccc3n2)cc1,88.5% (inactive)
5,Fc1cc2c(cc1Cl)N(c1ncnc3ccc(-c4cnc5cnccn45)cc13)CC2,63.4% (inactive)
6,CN(C)CC#Cc1ccc2ncc(C#N)c(Nc3ccc(F)c(Cl)c3)c2c1,30.8% (inactive)
7,O=C1/C(=C/c2ccccc2[N+](=O)[O-])Oc2ccc(O)c(O)c21,63.9% (inactive)
8,CCCCCCCCCCCCCCCCCCOc1ccc(CC(=O)OCC[N+]2(C)CCCCC2)cc1,97.9% (inactive)
9,c1ccc(-c2nc3sc(-c4ccccc4)cn3n2)cc1,78.6% (inactive)
10,Cc1ccc(S(=O)(=O)N/N=C/C2(c3ccccc3)CC2)cc1,99% (inactive)
11,COc1ccc(-c2nc3sc(-c4ccc(Cl)cc4)cn3n2)cc1,47.5% (inactive)
12,O=c1c2cc(F)ccc2sc2c(N3CCNCC3)nc3ccc(F)cc3c12,66.4% (inactive)
13,NCCCNc1nc2ccccc2c2c(=O)c3cc(C(F)(F)F)ccc3sc12,71.6% (inactive)
14,CN1CCN(c2ccc(-c3ccc4ncc(C#N)c(Nc5ccc(F)c(Cl)c5)c4c3)cc2)CC1,54.4% (inactive)
15,CN1CCN(Cc2ccc(NC(=O)c3cncc(C#Cc4cnccc4C#N)c3)cc2C(F)(F)F)CC1,66.4% (inactive)
16,CN1CCN(c2ccc(-c3cc4c(Nc5ccc(F)c(Cl)c5)ncnn4c3)cn2)CC1,100% (inactive)
17,COc1ccc2c(c1)c(-c1ccc(-c3cn(C)c4ccc(OC)cc34)o1)cn2C,46.1% (inactive)
18,CCOC(=O)c1cn2ncnc(Oc3ccc(NC(=O)NCCN(C)C)c(Cl)c3)c2c1C,79.3% (inactive)
19,O=c1c2cc(F)ccc2sc2c(NCCCNCCO)nc3ccc(F)cc3c12,75.4% (inactive)
20,Cc1cc(=O)[nH]c(=O)n1Cc1cn(-c2c3ccccc3nc3ccccc23)nn1,103% (inactive)
